# Values joined by “and” are separate entries in the source; they are usually repeats but may differ in a detail not shown here. Equal values may be shown once. Among all 16,000 compounds or so, about 5,100 (32%) were called active. Inconclusive results (about 25%) are left out. The list shows a part of the results. A number with no mark means an inactive call. The call rests on the fitted dose curve; in most records, active means well fitted curve in the direction sought with a large enough effect; inconclusive means small, poorly fitted or top-dose-only effect, or effect the other way; inactive means no such curve, though single readings can be large or run the other way.
# Molecular target: Cytochrome P450 3A4 (Homo sapiens) (UniProt P08684)
# Sequence (P08684 whole entry, looked up): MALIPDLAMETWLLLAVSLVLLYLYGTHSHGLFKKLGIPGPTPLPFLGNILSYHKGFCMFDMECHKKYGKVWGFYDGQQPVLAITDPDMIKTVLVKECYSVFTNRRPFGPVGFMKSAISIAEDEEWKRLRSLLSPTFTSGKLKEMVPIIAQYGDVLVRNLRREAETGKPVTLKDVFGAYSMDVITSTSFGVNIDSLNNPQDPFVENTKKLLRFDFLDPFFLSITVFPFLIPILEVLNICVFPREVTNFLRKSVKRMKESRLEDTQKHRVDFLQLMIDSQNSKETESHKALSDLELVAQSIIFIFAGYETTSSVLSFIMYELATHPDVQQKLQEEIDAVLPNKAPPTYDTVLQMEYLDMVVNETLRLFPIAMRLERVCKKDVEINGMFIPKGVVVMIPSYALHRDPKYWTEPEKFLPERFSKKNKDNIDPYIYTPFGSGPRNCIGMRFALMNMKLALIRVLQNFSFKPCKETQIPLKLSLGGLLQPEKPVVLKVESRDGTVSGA
# Assay: Cytochrome panel assay with activity outcomes
# Details: recombinant CYP, pro-luciferin dealkylation, luminescence, p450-cyp3a4; series mostly up to 57.1 µM; activity, negative = inhibition: at the top concentration
# On the % scale 0 is the no-effect control and ±100 the full control effect.
Compound,AC50,"activity, negative = inhibition"
COc1cc(CNC(=O)CCCC/C=C\C(C)C)ccc1O,3.98 µM (active) and 7.94 µM (active),
Cc1cc(NC(=O)c2ccco2)ccc1-n1cnnn1,8.91 µM (active),
Cc1n[nH]c(=O)n1-c1cccc(C(F)(F)F)c1,,5.28%
CNC(=O)C(=O)NCCc1ccc(Cl)cc1,,-24.5%
COc1ccccc1NC(=O)C1=C(C)Nc2nc(-c3ccc(N(C)C)cc3)nn2C1c1ccncc1 (centres undefined),1.26 µM (active),
Cc1ccc(CSc2nnc3c(n2)OC2(Nc4ccccc4-3)C(=O)Nc3ccc(F)cc32)cc1 (centres undefined),,-12.4% [at 2.29 µM]
CCOC(=O)c1sc2nc3c(cc2c1N)COC(C(C)C)C3 (centres undefined),,10.5%
CCOc1ccc(NC(=O)N(C2CCCCC2)C(C)c2ccncc2)cc1 (centres undefined),15.8 µM (active),
Cc1cccc(CNc2ccnc(-c3ccccc3Cl)n2)c1,3.98 µM (active),
COc1ccc(Oc2ncc3nc(-c4cccc(C#N)c4)c(=O)n(Cc4cccc(OC)c4)c3n2)cc1,2 µM (active),
O=c1c(-c2cccs2)nc2cncnc2n1Cc1ccccc1,6.31 µM (active),
COc1ccccc1C1(CC(=O)Nc2nccs2)CCOC(C(C)C)C1 (centres undefined),6.31 µM (active),
CCOc1ccc(-n2c(C)nc3cc(C(=O)NCc4ccco4)ccc32)cc1,,-16.2%
Cc1ccc(NC(=O)Nc2nc(-c3ccc(C)s3)cs2)cc1,,-0.444% [at 2.29 µM]
CC(C)OC(=O)/C(=C\C=C\c1ccccc1)NC(=O)c1ccccc1,,14.2%
Cc1nn(S(=O)(=O)c2cccs2)c(C)c1Sc1ccc([N+](=O)[O-])cc1,2.82 µM (active),
O=C(Nc1ccnc(-c2cccnc2)n1)c1ccccc1Cl,,3.82% [at 2.29 µM]
C/C(=N\NC(=O)c1ccccc1C)c1ccc(NC(=O)c2cccs2)cc1,,-4.96% [at 2.29 µM]
COc1cccc(OCc2nnc(SCC(=O)NCc3ccco3)n2C)c1,,12.8% [at 2.29 µM]
CCCc1cc2c(cc1NC(=O)c1ccccc1C)OCO2,2.51 µM (active),
CCOC(=O)N/N=C1/C[C@@H](O)[C@@H](O)[C@@H]2[C@@H]3C(=O)N(C(C)(C)C)C(=O)[C@H]3CC[C@@H]12,,-11.7% [at 11.4 µM]

Compound,AC50,"activity, negative = inhibition"
NCCSC[C@H](N)C(=O)O,,-7.49% [at 11.4 µM]
Cc1cc(C)n(-c2ccc(Cl)c(C(=O)O)n2)n1,,-24.8%
CC1CCN(C(=O)Nc2ccc3nsnc3c2)CC1,inactive,
CS(=O)(=O)N1CCN(c2c(Cl)cccc2[N+](=O)[O-])CC1,,15.1%
O=C1CC(c2cccs2)c2cc3c(cc2N1)OCO3 (centres undefined),7.08 µM (active),
CCOC(=O)c1oc2ccccc2c1NC(=O)c1cc(OC)cc(OC)c1,7.94 µM (active),
N#Cc1ccccc1NC(=O)Nc1cccs1,,-12.3%
COc1cccc(-c2cncnc2NC2CCNCC2)c1,,-17.5%
CCCCCCCCCCCCCCCCCC(=O)O[C@H](CC(=O)O)C[N+](C)(C)C,,-3.53%
CCOC(=O)c1ccc(NC(=O)CC2NCCNC2=O)cc1 (centres undefined),,4.99%
C[C@@H]1/C=C\CC(=O)OC[C@H]2O[C@@H](C=C[C@@H]2O)[C@H](C)/C=C\CC(=O)OC[C@H]2O[C@H]1C=C[C@@H]2O,,-21.3% [at 11.4 µM]
Cn1cc(-c2nc3cncnc3n(-c3ccccc3)c2=O)c2ccccc21,10 µM (active),
Nc1cc(Cl)nc(N/N=C/c2ccccc2[N+](=O)[O-])n1,14.1 µM (active),
C[C@@H](/C=C\c1cccc(Oc2ccc(F)cc2)c1)N(O)C(N)=O,1 µM (active),
COCC(C)NCc1cccc([N+](=O)[O-])c1 (centres undefined),,-12%
CO[C@@H]1COC(=O)[C@H](Cc2ccccc2)NC(=O)C/C=C\[C@@H](C)[C@H](OC)COC(=O)[C@@H](C)NC(=O)C/C=C\[C@H]1C,,-25.2% [at 11.4 µM] and -29.9% [at 11.4 µM]
COc1cc(CNCc2cccs2)ccc1OCC(N)=O,,-8.51%
O=C1OCc2cccc3cccc1c23,,10.8%
c1cnc(Nc2nc(-c3ccc4ccccc4c3)cs2)nc1,,-2.2%
Clc1ccc(CSCCc2ccncc2)cc1Cl,1 µM (active),
CCOC(=O)CSCC(NC(=O)OC(C)(C)C)C(=O)OCC (centres undefined),inactive,

Compound,AC50,"activity, negative = inhibition"
CCOC(=O)c1c(C)[nH]c(C)c1C(=O)COC(=O)c1cccc(S(=O)(=O)N(CC)CC)c1,0.316 µM (active),
CCO[P@]1(=O)OC[C@@H]2O[C@H](n3cnc4c(N)ncnc43)[C@H](O)[C@@H]2O1,,7.34% [at 11.4 µM]
COc1ccccc1CNc1ncnc2ccc(-c3c(C)noc3C)cc12,12.6 µM (active),
CC1CCN(S(=O)(=O)c2ccc3c(c2)C(=NO)c2cc(S(=O)(=O)N4CCC(C)CC4)ccc2-3)CC1,,-0.656% [at 2.29 µM]
O=C(O)c1ccccc1N[C@H](c1ccccc1)c1ccc2cccnc2c1O,,-13.5% [at 11.4 µM]
COC(=O)CNC(c1ccccc1Cl)c1cc(Br)ccc1NC(=O)CCN1CCOCC1 (centres undefined),3.55 µM (active),
O=C(O)/C(=C\c1ccc(O)cc1)c1cccc2ccccc12,,-2.12% [at 11.4 µM]
COCCCn1nnnc1SCC(=O)N1CCCC1,,-6.38%
Cc1cc(N2C(=O)C(O)=C(C(=O)c3cccs3)C2c2cccc(O)c2)no1 (centres undefined),inactive,
CC(=O)OC[C@@H]1O[C@@H](O/N=C2/C[C@@H](O)[C@@H](O)[C@@H]3[C@@H]4C(=O)N(C(C)(C)C)C(=O)[C@H]4CC[C@H]23)[C@H](OC(C)=O)[C@H](OC(C)=O)[C@@H]1OC(C)=O,,-17.4% [at 11.4 µM]
CC(O)(CS(=O)(=O)Cc1ccc(Cl)cc1)C(=O)Nc1cccc(C(F)(F)F)c1 (centres undefined),2 µM (active),
O=C(/C=C\c1ccc(O)c(O)c1)OCCc1ccccc1,15.8 µM (active),
CCCCCCC/C=C\CCCCCCCCC(=O)O,,-7.01%
Cc1ccc(SCc2[nH]nc3c2C(C(C)C)C(C#N)=C(N)O3)cc1 (centres undefined),,-16.4% [at 2.29 µM]
Cc1ccccc1OC1C(=O)N(Cc2ccc3c(c2)OCO3)C1c1sccc1C (centres undefined),0.794 µM (active),
c1ccc(SC(Sc2ccccc2)c2ccc3c(c2)OCO3)cc1,2.51 µM (active),
O=S(=O)(c1cccc2c(Cl)cccc12)N1CCCNCC1,5.01 µM (active) and 3.98 µM (active),
Cc1noc(C)c1C(=O)OCC(=O)NC(c1ccccc1)c1ccccc1,,-8.57% [at 2.29 µM]
O=c1[nH]c(SCc2c(Cl)c(Cl)c(Cl)c(Cl)c2Cl)nc(=S)[nH]1,3.16 µM (active),
CS(=O)(=O)Nc1cccc(-c2ccc3ncnc(N4CCOCC4)c3c2)c1,7.94 µM (active),
CCCc1cc2c(cc1NC(=O)c1ccc(Br)cc1)OCO2,1.12 µM (active),

Compound,AC50,"activity, negative = inhibition"
CCC(C)(C)c1ccc(Oc2cccc(C(=O)O)c2)cc1,,-2.44% [at 11.4 µM]
Cc1nc2cnc(N3CCOCC3)nc2n(C)c1=O,,-3.9%
Clc1ccccc1-c1nc(NC2CCNCC2)c2ccccc2n1,,-3.64%
CC(=O)N1CCC2(CC1)CN(c1ccccn1)C2,,-8.58%
CO[C@H]1COC(=O)CCC[C@H](C)[C@@H](OC)COC(=O)C/C=C\[C@@H]1C,,-19.5% [at 11.4 µM]
COc1ccc(COC(=O)N/N=C2/C[C@@H](O)[C@@H](O)[C@@H]3[C@@H]4C(=O)N(C(C)(C)C)C(=O)[C@H]4CC[C@@H]23)cc1,,-13.5% [at 11.4 µM]
COc1cccc(C(CC(=O)Nc2cccc3ccccc23)NC(=O)c2ccccc2)c1 (centres undefined),2.24 µM (active),
CCN(CC)S(=O)(=O)c1cc(C(=O)OC)ccc1Cl,,9.82%
COc1ccc(-n2c(=O)cnc3cnc(Oc4ccccc4)nc32)cc1,15.8 µM (active),
CO/N=C(\C(=O)N[C@@H]1C(=O)N2C(C(=O)O)=C(COC(N)=O)CS[C@@H]12)c1ccco1,,18.5% [at 25.6 µM]
O=C(Nc1c(C(=O)N2CCOCC2)cnn1-c1ccccc1)c1ccco1,,-5.43%
CC1(C)Cc2ccccc2C(NNC(=O)c2ccncc2)=N1,8.91 µM (active),
C[C@@H](C(=O)NCc1ccc(S(C)(=O)=O)cc1)[C@H]1C[C@]1(C)[C@H](NC(=O)OCc1ccccc1)c1ccccc1,3.16 µM (active),
Cc1cccc(CNc2ncnc3ccc(-c4ccoc4)cc23)c1,3.98 µM (active),
CN(C)c1ncc2nc(-c3cccs3)c(=O)n(C[C@H]3CCCO3)c2n1,25.1 µM (active),
Cc1cc(OC(=O)c2ccc(Cl)cc2)cc(=O)n1C,,-9.63%
CC(C)COCC1CC2(CC(C)(c3csc(N)n3)OC2=O)C(=O)O1 (centres undefined),14.1 µM (active),
Cc1ccc(Cn2cccc(NC(=O)NC3CCCCC3)c2=O)cc1,12.6 µM (active),
O=C(c1ccc(Cl)cc1)N1CCCC(c2ccccc2)=N1,,13% [at 2.29 µM]
COC(=O)[C@H](C)NC(=O)C/C=C\[C@@H](C)[C@H]1C=C[C@H](O)[C@@H](CO)O1,,-25.2% [at 11.4 µM]
Cc1cc(O)c(C(C)C)cc1CN1CCCCC1,,-7.75% [at 11.4 µM]

# Source: PubChem BioAssay AID1851 (National Center for Advancing Translational Sciences (NCATS), 2009)
